Source: PubChem BioAssay
Active and inactive are the calls of the source. Unless noted, the rule behind the calls is not given here.

Legend:
[1] = HepG2 liver cancer cell viability effects, profiling panel, resazurin fluorescence, 24 h, PK04 Diversity Set (AID 1172); settings: higher = more signal
[2] = basal S. cerevisiae growth modulation, no modifier, primary screen, OD600, strain BY4716, 24 h, basal condition (AID 1173); settings: OD600, 24 h, higher = more signal, called active from +8 up or from −8 down
[3] = MM1S myeloma cell viability, profiling panel, resazurin fluorescence, basal, 24 h, PK04 Diversity Set (AID 1174); settings: higher = more signal, called active from +8 up or from −8 down;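 note: MM1S multiple myeloma cell line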
[4] = biological target: Dihydroorotate dehydrogenase (quinone), mitochondrial (Plasmodium falciparum (isolate 3D7)) (UniProt Q08210); experiment: PfDHODH enzyme inhibitors, primary screen, biochemical, C-terminal His tag, absorbance 600 nm (AID 1175); settings: DCIP absorbance 600 nm, higher = more signal, called active from +8 up or from −8 down;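 note: recombinant parasite enzyme with a five histidine tag at its C terminus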
[5] = P. aeruginosa biofilm formation inhibitors, primary screen, strain PAO1, LB-PBS medium, absorbance 600 nm (AID 1176); settings: P. aeruginosa PAO1 growth/biofilm, A600, 12 h; higher = more signal
[6] = S. cerevisiae RM11-1a growth modifiers, primary screen, strain RM11-1a, OD600, basal, 24 h (AID 1177); settings: OD600, 24 h, higher = more signal, called active from +8 up or from −8 down;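 note: cultures grown under basal conditions with no added stressor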
[7] = E. coli acrAB mutant growth effects, primary screen, E. coli filamentation inducers, strain DRC39, OD650, 24 h (AID 1178); settings: higher = more signal, called active from +8 up or from −8 down;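 note: growth measured as culture turbidity by optical density at 650 nm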
[8] = E. coli acrAB mutant growth effects, primary screen, E. coli filamentation inducers, strain DRC39, OD650, 48 h (AID 1179);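 note: screen aims at cell division blockers that make cells filament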; settings: E. coli DRC39 delta-acrAB growth, higher = more signal, called active from +8 up or from −8 down
[9] = RPMI8226 myeloma cell viability, profiling panel, resazurin fluorescence, basal, 24 h, PK04 Diversity Set (AID 1180); settings: higher = more signal;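 note: RPMI8826 multiple myeloma cell line at 5000 cells per well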
[10] = biological target: E3 ubiquitin-protein ligase XIAP (Homo sapiens) (UniProt P98170); experiment: XIAP binders, primary screen, biophysical, small-molecule microarray, fluorescence 635 nm (AID 1181); settings: small-molecule microarray binding, higher = more signal;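 note: score merges 667 nm emission and signal to noise over triplicate slides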
[11] = tested on: XIP peptide (Xip251-270) binding; experiment: small-molecule binders of XIP peptide, primary screen, biochemical, small-molecule microarray, fluorescence 635/667 nm, 0.1 µg/mL protein (AID 1182); settings: fluorescent protein binding, 635 nm, higher = more signal, called active from +8 up or from −8 down
XIP peptide (Xip251-270) = experiment: small-molecule binders of XIP peptide, primary screen, biochemical, small-molecule microarray, fluorescence 635/667 nm, 0.5 µg/mL protein (AID 1183); settings: small-molecule microarray binding, fluorescence 635 nm; higher = more signal
[12] = Plasmodium falciparum growth inhibition, primary screen, strain 3D7, DAPI fluorescence, 100 nL (AID 1184);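 note: parasites grown inside human red blood cells in medium with human serum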; settings: P. falciparum 3D7 growth, 3 d, higher = more signal
[13] = biological target: Homeobox protein Hox-A13 (Mus musculus) (UniProt Q62424); experiment: inhibitors of HoxA13-DNA binding, primary screen, biochemical, fluorescence polarization, labeled oligonucleotide (AID 1185); settings: 15 min, higher = more signal, called active from +8 up or from −8 down
[14] = inhibitors of hydroxyurea-induced Chk1 phosphorylation, primary screen, imaging, HeLa, phospho-Chk1 antibody, percent positive cells (AID 1186); settings: hydroxyurea-induced phospho-Chk1 immunofluorescence imaging, higher = more signal
[15] = inhibitors of hydroxyurea-induced Chk1 phosphorylation, primary screen, imaging, HeLa, phospho-Chk1 nuclear intensity (AID 1187); settings: hydroxyurea-induced phospho-Chk1 immunofluorescence imaging, higher = more signal

Sequence of Dihydroorotate dehydrogenase (quinone), mitochondrial (Plasmodium falciparum (isolate 3D7)) (Q08210 whole entry, looked up): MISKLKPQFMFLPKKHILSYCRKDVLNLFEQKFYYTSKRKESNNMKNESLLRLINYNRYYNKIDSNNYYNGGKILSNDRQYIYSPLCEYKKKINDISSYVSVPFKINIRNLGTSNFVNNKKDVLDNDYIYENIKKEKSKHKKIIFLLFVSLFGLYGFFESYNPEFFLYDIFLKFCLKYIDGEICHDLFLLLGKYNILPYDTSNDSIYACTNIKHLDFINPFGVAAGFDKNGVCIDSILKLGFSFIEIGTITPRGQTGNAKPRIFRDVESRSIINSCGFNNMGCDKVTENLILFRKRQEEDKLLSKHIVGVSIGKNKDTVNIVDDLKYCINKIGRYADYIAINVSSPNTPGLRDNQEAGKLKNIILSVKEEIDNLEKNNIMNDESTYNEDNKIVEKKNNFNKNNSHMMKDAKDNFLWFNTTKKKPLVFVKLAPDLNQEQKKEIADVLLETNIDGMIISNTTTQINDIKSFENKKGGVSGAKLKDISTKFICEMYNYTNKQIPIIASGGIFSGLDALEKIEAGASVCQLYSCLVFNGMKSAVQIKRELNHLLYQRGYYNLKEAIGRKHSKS
Sequence of Homeobox protein Hox-A13 (Mus musculus) (Q62424 whole entry, looked up): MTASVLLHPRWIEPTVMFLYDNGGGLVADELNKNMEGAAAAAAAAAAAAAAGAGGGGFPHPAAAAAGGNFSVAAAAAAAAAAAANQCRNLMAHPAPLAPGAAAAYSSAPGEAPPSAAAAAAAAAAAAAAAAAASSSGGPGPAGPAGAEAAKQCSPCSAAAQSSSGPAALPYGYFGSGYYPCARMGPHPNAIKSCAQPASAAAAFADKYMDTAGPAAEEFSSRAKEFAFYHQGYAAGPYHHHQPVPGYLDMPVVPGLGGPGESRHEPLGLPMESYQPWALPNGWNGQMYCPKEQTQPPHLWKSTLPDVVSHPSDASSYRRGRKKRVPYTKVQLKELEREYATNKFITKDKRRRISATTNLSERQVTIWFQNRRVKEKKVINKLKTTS
Sequence of E3 ubiquitin-protein ligase XIAP (Homo sapiens) (P98170 whole entry, looked up): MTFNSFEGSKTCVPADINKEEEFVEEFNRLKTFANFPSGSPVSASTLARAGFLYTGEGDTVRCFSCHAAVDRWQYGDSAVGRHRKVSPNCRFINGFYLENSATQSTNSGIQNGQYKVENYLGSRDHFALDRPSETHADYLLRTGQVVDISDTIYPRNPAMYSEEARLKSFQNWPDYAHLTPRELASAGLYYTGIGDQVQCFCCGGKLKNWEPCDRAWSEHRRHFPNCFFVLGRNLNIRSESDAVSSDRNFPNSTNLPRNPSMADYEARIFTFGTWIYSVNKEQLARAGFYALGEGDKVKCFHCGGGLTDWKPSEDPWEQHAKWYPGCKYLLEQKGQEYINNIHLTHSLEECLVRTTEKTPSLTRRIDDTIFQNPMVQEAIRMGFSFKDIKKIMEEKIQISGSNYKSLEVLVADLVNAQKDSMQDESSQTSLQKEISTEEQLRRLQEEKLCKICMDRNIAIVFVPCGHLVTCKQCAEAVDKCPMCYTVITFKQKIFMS

SMILES | z-score [1] | z-score [2] | z-score [3] | composite z-score [4] | z-score [5] | z-score [6] | z-score [7] | z-score [8] | z-score [9] | composite z-score [10] | composite z-score [11] | composite z-score (XIP peptide (Xip251-270)) | z-score [12] | z-score [13] | z-score [14] | z-score [15]
C=C(COC)C(=O)CC[C@H](OC(C)=O)c1ccc(CO)o1 | 0.815 | -0.111 (inactive) | 0.324 (inactive) | -1.28 (inactive) | -0.517 (inactive) | -1.28 (inactive) | 0.581 (inactive) | 0.117 (inactive) | 0.875 | 0.194 | -0.153 (inactive) | 0.626 | -0.689 | -4.72 (inactive) | -0.707 (inactive) | -0.842 (inactive)
CC(C)c1ccc(NN2C(C(O)C3=C[C@H]4C[C@@H](C3)C4(C)C)C=CC3C(=O)N(c4ccccc4)C(=O)C32)cc1 (stereo partly drawn) | -1.11 | -1.8 (inactive) | 0.32 (inactive) | 0.0752 (inactive) | 0.863 (inactive) | 0.786 (inactive) | -0.326 (inactive) | -0.629 (inactive) | 0.319 | 0.339 | 1.35 (inactive) | 0.464 | -0.0979 | -2.33 (inactive) | -0.0307 (inactive) | -0.257 (inactive)
C=CC[C@H](O)c1ccc(O)c2ccccc12 | -0.129 | -15.1 (active) | -1.42 (inactive) | -1.86 (inactive) | 0.614 (inactive) | 0.891 (inactive) | 0.682 (inactive) | 0.419 (inactive) | -1.05 | -0.113 | 0.0693 (inactive) | 0.512 | -1.36 | -2.1 (inactive) | 0.835 (inactive) | 1.01 (inactive)
C=CCNC(=O)[C@@H]1[C@H]2C(=O)O[C@H](c3ccccc3)[C@H](c3ccccc3)N2[C@H](c2ccc(O)cc2)[C@@]12C(=O)Nc1ccc(C#CC3=CCCCC3)cc12 | -0.496 | 0.233 (inactive) | -3.25 (inactive) | -0.691 (inactive) | 1.66 (inactive) | 1.28 (inactive) | -0.33 (inactive) | 0.254 (inactive) | -6.25 | 0.28 | 1.79 (inactive) | 0.716 | 0.155 | 0.828 (inactive) | 0.0206 (inactive) | -0.275 (inactive)
C=C(COC)/C(=C/C[C@@H](OC(=O)c1ccncc1)c1ccccc1OCCO)c1cnc2ccccc2c1 | -0.567 | -0.0618 (inactive) | 0.028 (inactive) | -3.66 (inactive) | -0.66 (inactive) | 0.0519 (inactive) | 0.825 (inactive) | 0.359 (inactive) | 0.0353 | 0.166 | 0.882 (inactive) | 0.745 | -3.1 | -4.25 (inactive) | 0.112 (inactive) | -0.291 (inactive)
COc1ccc([Si](C)(C)[C@H]2[C@H](CC(=O)N3CCC[C@H]3CO)O[C@@]3(C(=O)N(C)c4c(Br)cc(C)cc43)[C@@H]2C)cc1 | 0.728 | -0.966 (inactive) | 0.968 (inactive) | -1.3 (inactive) | 0.92 (inactive) | 0.301 (inactive) | 0.541 (inactive) | 0.24 (inactive) | 0.235 | 1.43 | 1.14 (inactive) | 0.341 | -1.56 | -5.84 (inactive) | 0.27 (inactive) | 0.523 (inactive)
CCCCC(=C=CC[C@@H](O)c1ccccc1OCCO)C[C@@H](O)c1ccccn1 | 0.687 | -1.72 (inactive) | 0.538 (inactive) | -7.64 (inactive) | 0.354 (inactive) | -0.506 (inactive) | 1.04 (inactive) | 0.52 (inactive) | 0.805 | -0.287 | 0.161 (inactive) | 0.338 | -1.48 | -5.1 (inactive) | -0.0323 (inactive) | -0.123 (inactive)
Cc1ccc(S(=O)(=O)N2[C@@H](c3ccccc3)C(C(=O)O)=CC[C@H]2c2ccc(F)cc2)cc1 | 0.0445 | -0.93 (inactive) | -0.3 (inactive) | -0.667 (inactive) | 0.244 (inactive) | -0.069 (inactive) | -0.0944 (inactive) | 0.0973 (inactive) | -0.858 | 0.142 | -0.311 (inactive) | -0.0114 | -0.204 | -5.57 (inactive) | 0.388 (inactive) | 0.391 (inactive)
